Measured values taken from ChEMBL document CHEMBL3433997, “St. Jude Leishmania screening dataset” (2016).

target: Solute carrier family 2, facilitated glucose transporter member 1 (Homo sapiens) (UniProt P11166); test: ST_JUDE_LEISH: Cytotoxicity at 2uM final concentration against transgenic Leishmania Mexicana promastigotes LmGLUT1 that are glucose transport deficient and complemented with the human glucose transporter GLUT1. Activity is measured by DNA content using SYBR green in vitro; type: functional
Sequence (P11166 whole entry): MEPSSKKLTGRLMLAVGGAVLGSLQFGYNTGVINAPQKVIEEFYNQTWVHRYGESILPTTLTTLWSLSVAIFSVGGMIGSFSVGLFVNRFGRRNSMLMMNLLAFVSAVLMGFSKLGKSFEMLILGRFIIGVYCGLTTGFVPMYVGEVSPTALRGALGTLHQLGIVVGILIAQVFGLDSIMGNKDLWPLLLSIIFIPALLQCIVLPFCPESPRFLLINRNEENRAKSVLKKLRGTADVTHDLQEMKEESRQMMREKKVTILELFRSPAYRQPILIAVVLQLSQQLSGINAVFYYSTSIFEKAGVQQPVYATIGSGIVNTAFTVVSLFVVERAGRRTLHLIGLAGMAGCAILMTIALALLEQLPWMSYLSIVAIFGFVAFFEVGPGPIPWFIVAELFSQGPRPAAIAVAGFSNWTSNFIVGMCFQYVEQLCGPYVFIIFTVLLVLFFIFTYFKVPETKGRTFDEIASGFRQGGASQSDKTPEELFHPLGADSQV

Row | Structure (SMILES) | inhibition
1 | CC[C@H](C)CNC(=O)c1cncc(-c2ccc(CN3CCC(N4CCCC4)CC3)cc2)c1 | 0.53%
2 | COc1cc(Cc2cnc(N)nc2N)cc(OCCNC(=O)OCc2ccccc2)c1OC | -1.11%
3 | COc1cc(Cc2cnc(N)nc2N)cc(OCCCCC2SC(=O)NC2=O)c1Br (stereo not given) | 6.08%
4 | COc1ccccc1NC(=O)Nc1ccc(-c2ccc(-c3nc4cc(C(F)(F)F)ccc4[nH]3)cc2)cc1 | 9.03%
5 | c1ccc2cc3c(Nc4ccc(N5CCCCC5)cc4)ccnc3cc2c1 | 2.76%
6 | Cc1ccc2[nH]ncc2c1N(CC1CCCCC1)c1ccnc(Nc2ccc(OCC(O)CN3CC=CCC3)cc2)n1 (stereo not given) | 2.37%
7 | Cc1nnc2c(NC(=O)NC3CCCC3)cc3cc(-c4ccc(CN5CCCCC5)cc4)ccc3n12 | 1.79%
8 | Cc1cccc2nc(-c3ccc(-c4cccc(CNCc5ccc(CN)cc5)c4)s3)[nH]c12 | 3.9%
9 | COc1ccc(CC(=O)NC(CCCN2CCC(c3ccccc3)CC2)c2ccc(Cl)c(Cl)c2)cc1OC (stereo not given) | 1.29%
10 | CC1CC(C)CN(CC(O)CNC(=O)Nc2ccc(Br)cc2)C1 (stereo not given) | 6.62%
11 | COc1cccc(CCN(Cc2ccccc2-c2ccc(CNC3CC(C)(C)NC(C)(C)C3)cc2)C(=O)NC2CCCCC2)c1 | 0.9%
12 | CCN(CC)CCCNc1nccc(N(C)c2ccc(NC(=O)Nc3cc(C(F)(F)F)ccc3F)cc2)n1 | 11.7%
13 | CC(CN)OCn1cnc2c(N)ncnc21 (stereo not given) | 0.4%
14 | N#Cc1cccc(C(=O)Nc2cccc(-c3ccc(CN4CCC(O)CC4)cc3)c2)c1 | 3.3%
15 | CC(C)(C)NS(=O)(=O)c1cc(C(=O)N2CCC(CCN3CCC(C(=O)c4ccc(F)cc4)CC3)(c3cccc(F)c3)CC2)c(Cl)cc1F | 7.28%
16 | O=C(c1cccc(Cl)c1)N1CCN(c2ccc([N+](=O)[O-])c(NC3CC3)c2)CC1 | 0.4%
17 | CCc1c(CCNCCCCCCNCCc2ccc(OC)c(OC)c2C)ccc(OC)c1OC | 10.2%
18 | CN(C)Cc1ccc(-c2ccc(NC(=O)c3ccc4c(=O)n(Cc5ccccc5)cnc4c3)cc2)cc1 | 95.2%
19 | CCOc1c(CNCCCCCCNCc2ccc3ccccc3c2OCC)ccc2ccccc12 | 3.4%
20 | c1cc(-c2cc3ccc(C4=NCCN4)cc3[nH]2)ccc1C1=NCCN1 | 1.68%

Row | Structure (SMILES) | inhibition
21 | CNCCNCc1cccc(-c2ccc(-c3nc4cccc(C)c4[nH]3)cc2)c1 | -1.62%
22 | CCc1cccc(OCC2CCCN(c3ccc(C(=O)NC4CC4)cn3)C2)c1 (stereo not given) | 4.71%
23 | Cc1cc(N(C)C)nc(Nc2ccc(NC(=O)c3c(F)cccc3Cl)cc2)n1 | 7.36%
24 | CCOC(=O)C1CCN(CCOc2cc(NC(=O)/C=C/c3ccccc3Cl)ccc2Br)CC1 | 8.71%
25 | Cc1ccc(NC(=O)Nc2ccc(S(=O)(=O)c3ccc(NC(=O)Nc4ccc(C)c(Cl)c4)cc3)cc2)cc1Cl | 0.06%
26 | c1ccc(Oc2ccc(Nc3nncc4ccccc34)cc2)cc1 | 1.62%
27 | CS(=O)(=O)Nc1cccc(-c2cnc3[nH]cc(-c4ccc(C(=O)O)c(F)c4)c3c2)c1 | -2.02%
28 | CCC(Nc1noc(-c2c(-c3ccccc3)noc2C)n1)c1ccccc1 (stereo not given) | -1.15%
29 | CCC(C)NC(=O)CN1CN(c2ccccc2)C2(CCN(C(=O)c3ccc(-c4ccccc4)cc3)CC2)C1=O (stereo not given) | 8.23%
30 | COc1ccc(CC(=O)Nc2ccc(Nc3nc(C)cc(N(C)C)n3)cc2)cc1 | 10.3%
31 | NCC1CCCN1Cc1cccc(-c2ccc(-c3nc4cc(C(F)(F)F)ccc4[nH]3)s2)c1 (stereo not given) | 1.28%
32 | O=c1cc(NCC2(CNCc3cn(Cc4ccccc4)c4ccccc34)CCCCC2)[nH]c2ccccc12 | 4.81%
33 | CN1CCN(c2ccnc3ccc(NC(=O)Nc4ccc(-c5ccncc5)c(C(F)(F)F)c4)cc23)CC1 | 11.3%
34 | Cc1csc2nc(-c3ccccn3)nc(Nc3ccc4ncsc4c3)c12 | 0.73%
35 | COc1cc(Nc2ccc3cc(S(=O)(=O)N4CCCCC4C)ccc3n2)cc(OC)c1OC (stereo not given) | 6.4%
36 | COc1ccc2nccc([C@@H](O)CN3CCC(NC(=O)Cn4nc(-c5ccc(C(F)(F)F)cc5)ccc4=O)CC3)c2c1 | 4.01%
37 | CCOc1cc(CNCCCCCCNCc2cc(OCC)c(OCC)c3ccccc23)c2ccccc2c1OCC | 58.6%
38 | CC1(C)N=C(N)N=C(N)N1c1cccc(Cl)c1 | 0.67%
39 | c1ccc(COc2ccc(Nc3ncnc4cnc(-c5ccc(CNc6cccnc6)o5)cc34)cc2)cc1 | 3.94%
40 | CC(C)CC1c2[nH]c3ccccc3c2CCN1C(=O)CCc1ccccc1 (stereo not given) | 5.53%

target: Hexose transporter 1 (Plasmodium falciparum) (UniProt O97467); test: ST_JUDE_LEISH: Cytotoxicity at 2uM final concentration against transgenic Leishmania Mexicana promastigotes LmPfHT that are glucose transport deficient and complemented with the Plasmodium falciparum hexose transporter. Activity is measured by DNA content using SYBR green in vitro; type: functional

Row | Structure (SMILES) | inhibition
41 | CC[C@H](C)CNC(=O)c1cncc(-c2ccc(CN3CCC(N4CCCC4)CC3)cc2)c1 | 0.26%
42 | COc1cc(Cc2cnc(N)nc2N)cc(OCCNC(=O)OCc2ccccc2)c1OC | -1.55%
43 | COc1cc(Cc2cnc(N)nc2N)cc(OCCCCC2SC(=O)NC2=O)c1Br (stereo not given) | 4.54%
44 | COc1ccccc1NC(=O)Nc1ccc(-c2ccc(-c3nc4cc(C(F)(F)F)ccc4[nH]3)cc2)cc1 | 4.25%
45 | c1ccc2cc3c(Nc4ccc(N5CCCCC5)cc4)ccnc3cc2c1 | 4.37%
46 | Cc1ccc2[nH]ncc2c1N(CC1CCCCC1)c1ccnc(Nc2ccc(OCC(O)CN3CC=CCC3)cc2)n1 (stereo not given) | 3.33%
47 | Cc1nnc2c(NC(=O)NC3CCCC3)cc3cc(-c4ccc(CN5CCCCC5)cc4)ccc3n12 | 1.94%
48 | Cc1cccc2nc(-c3ccc(-c4cccc(CNCc5ccc(CN)cc5)c4)s3)[nH]c12 | 3.91%
49 | COc1ccc(CC(=O)NC(CCCN2CCC(c3ccccc3)CC2)c2ccc(Cl)c(Cl)c2)cc1OC (stereo not given) | 2.2%
50 | CC1CC(C)CN(CC(O)CNC(=O)Nc2ccc(Br)cc2)C1 (stereo not given) | 5.27%
51 | COc1cccc(CCN(Cc2ccccc2-c2ccc(CNC3CC(C)(C)NC(C)(C)C3)cc2)C(=O)NC2CCCCC2)c1 | 0.87%
52 | CCN(CC)CCCNc1nccc(N(C)c2ccc(NC(=O)Nc3cc(C(F)(F)F)ccc3F)cc2)n1 | 9.93%
53 | CC(CN)OCn1cnc2c(N)ncnc21 (stereo not given) | 4.03%
54 | N#Cc1cccc(C(=O)Nc2cccc(-c3ccc(CN4CCC(O)CC4)cc3)c2)c1 | -0.89%
55 | CC(C)(C)NS(=O)(=O)c1cc(C(=O)N2CCC(CCN3CCC(C(=O)c4ccc(F)cc4)CC3)(c3cccc(F)c3)CC2)c(Cl)cc1F | 9.1%
56 | O=C(c1cccc(Cl)c1)N1CCN(c2ccc([N+](=O)[O-])c(NC3CC3)c2)CC1 | 2.47%
57 | CCc1c(CCNCCCCCCNCCc2ccc(OC)c(OC)c2C)ccc(OC)c1OC | 9.23%
58 | CN(C)Cc1ccc(-c2ccc(NC(=O)c3ccc4c(=O)n(Cc5ccccc5)cnc4c3)cc2)cc1 | 94%
59 | CCOc1c(CNCCCCCCNCc2ccc3ccccc3c2OCC)ccc2ccccc12 | 4.82%
60 | c1cc(-c2cc3ccc(C4=NCCN4)cc3[nH]2)ccc1C1=NCCN1 | 2.57%

Row | Structure (SMILES) | inhibition
61 | CNCCNCc1cccc(-c2ccc(-c3nc4cccc(C)c4[nH]3)cc2)c1 | -3.38%
62 | CCc1cccc(OCC2CCCN(c3ccc(C(=O)NC4CC4)cn3)C2)c1 (stereo not given) | 3.55%
63 | Cc1cc(N(C)C)nc(Nc2ccc(NC(=O)c3c(F)cccc3Cl)cc2)n1 | 7.84%
64 | CCOC(=O)C1CCN(CCOc2cc(NC(=O)/C=C/c3ccccc3Cl)ccc2Br)CC1 | 6.51%
65 | Cc1ccc(NC(=O)Nc2ccc(S(=O)(=O)c3ccc(NC(=O)Nc4ccc(C)c(Cl)c4)cc3)cc2)cc1Cl | -0.49%
66 | c1ccc(Oc2ccc(Nc3nncc4ccccc34)cc2)cc1 | 0.25%
67 | CS(=O)(=O)Nc1cccc(-c2cnc3[nH]cc(-c4ccc(C(=O)O)c(F)c4)c3c2)c1 | -1.06%
68 | CCC(Nc1noc(-c2c(-c3ccccc3)noc2C)n1)c1ccccc1 (stereo not given) | 2.18%
69 | CCC(C)NC(=O)CN1CN(c2ccccc2)C2(CCN(C(=O)c3ccc(-c4ccccc4)cc3)CC2)C1=O (stereo not given) | 11.5%
70 | COc1ccc(CC(=O)Nc2ccc(Nc3nc(C)cc(N(C)C)n3)cc2)cc1 | 17.7%
71 | NCC1CCCN1Cc1cccc(-c2ccc(-c3nc4cc(C(F)(F)F)ccc4[nH]3)s2)c1 (stereo not given) | 0.87%
72 | O=c1cc(NCC2(CNCc3cn(Cc4ccccc4)c4ccccc34)CCCCC2)[nH]c2ccccc12 | 5.38%
73 | CN1CCN(c2ccnc3ccc(NC(=O)Nc4ccc(-c5ccncc5)c(C(F)(F)F)c4)cc23)CC1 | 9.91%
74 | Cc1csc2nc(-c3ccccn3)nc(Nc3ccc4ncsc4c3)c12 | 2.13%
75 | COc1cc(Nc2ccc3cc(S(=O)(=O)N4CCCCC4C)ccc3n2)cc(OC)c1OC (stereo not given) | 34.2%
76 | COc1ccc2nccc([C@@H](O)CN3CCC(NC(=O)Cn4nc(-c5ccc(C(F)(F)F)cc5)ccc4=O)CC3)c2c1 | 3.03%
77 | CCOc1cc(CNCCCCCCNCc2cc(OCC)c(OCC)c3ccccc23)c2ccccc2c1OCC | 12.1%
78 | CC1(C)N=C(N)N=C(N)N1c1cccc(Cl)c1 | -0.19%
79 | c1ccc(COc2ccc(Nc3ncnc4cnc(-c5ccc(CNc6cccnc6)o5)cc34)cc2)cc1 | 3.46%
80 | CC(C)CC1c2[nH]c3ccccc3c2CCN1C(=O)CCc1ccccc1 (stereo not given) | 5.28%
